Laboratory results: PubChem BioAssay

molecular target: Torsin-1A-interacting protein 1 (Homo sapiens) (UniProt Q5JTV8); assay: compound microarray binding of lysate hLAP1 – cell lysate, small-molecule microarray, COS7 lysate, 635/667 nm fluorescence, primary screen (AID 1116); details: 635 nm fluorescence, higher = more signal
Sequence (Q5JTV8 whole entry, looked up): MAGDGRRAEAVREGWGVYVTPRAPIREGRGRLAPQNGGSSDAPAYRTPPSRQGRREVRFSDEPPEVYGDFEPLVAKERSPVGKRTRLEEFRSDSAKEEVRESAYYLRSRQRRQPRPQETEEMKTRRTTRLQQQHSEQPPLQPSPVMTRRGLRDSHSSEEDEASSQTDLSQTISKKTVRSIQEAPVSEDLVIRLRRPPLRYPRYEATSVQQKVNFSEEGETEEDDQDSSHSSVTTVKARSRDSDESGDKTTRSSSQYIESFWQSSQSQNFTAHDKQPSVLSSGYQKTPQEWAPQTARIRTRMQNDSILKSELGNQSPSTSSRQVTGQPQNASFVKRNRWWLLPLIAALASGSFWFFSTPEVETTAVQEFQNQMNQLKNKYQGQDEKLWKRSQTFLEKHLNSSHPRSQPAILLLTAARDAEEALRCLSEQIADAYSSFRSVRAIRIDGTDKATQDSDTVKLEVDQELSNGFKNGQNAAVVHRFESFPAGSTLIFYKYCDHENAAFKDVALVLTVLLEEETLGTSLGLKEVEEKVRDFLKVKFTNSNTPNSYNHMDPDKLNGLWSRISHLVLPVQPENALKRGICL

Question: With `C=CCN1C(=O)[C@@]2(O[C@@H](CCO)[C@H]([Si](C)(C)c3ccc(OC)cc3)[C@H]2C)c2cc(NC(C)=O)ccc21` as the molecule, how does the composite z-score read?
Answer: 1.14

Question: Which composite z-score does the source give for `O=C1O[C@@H](c2ccccc2)[C@@H](c2ccccc2)N2[C@@H](c3ccc(O)cc3)[C@]3(C(=O)Nc4ccc(C#CCCO)cc43)[C@@H](C(=O)N3CCCCCCC3)[C@H]12` here?
Answer: 3.66

Question: For `NC(=O)[C@]1(Cc2ccccc2)N=C(c2ccc(OCCCO)cc2)O[C@@H]1c1ccccc1`, which composite z-score is on record?
Answer: 1.51

Question: `O=C1O[C@H](c2ccccc2)[C@H](c2ccccc2)N2[C@H]1[C@@H](C(=O)NC[C@H](O)c1ccccc1)[C@]1(C(=O)Nc3ccc(C#CC4=CCCCC4)cc31)[C@H]2c1ccc(O)cc1` was tested. Which composite z-score did it give?
Answer: 0.705

Question: For `C=C[C@H](C)[C@H](O)c1ccc(OCCO)cc1`, which composite z-score is on record?
Answer: -1.26

Question: With `O=S(=O)(NCCCO)c1ccc(Br)cc1` as the molecule, how does the composite z-score read?
Answer: 0.365

Question: `O=C1c2ccccc2[C@](Cc2ccccc2I)(C(=O)O)[C@H](c2ccc(CO)cc2)N1Cc1ccccc1C(F)(F)F` was tested. Which composite z-score did it give?
Answer: -0.0086

Question: `CCOC(=O)C1=C[C@@H](C(C)(C)C)N(S(=O)(=O)c2ccc(C)cc2)[C@H]1c1ccc(Cl)c(Cl)c1` was tested. Which composite z-score did it give?
Answer: 0.735

Question: Which composite z-score does the source give for `COCC1=C([C@H](O)CCc2ccccc2)[C@H](CO)[C@@H]2C(=O)N(Cc3ccccc3)C(=O)[C@@H]2C1` here?
Answer: 0.167

Question: With `C[N+](C)(C)CCCC[C@@H]1NC(=O)[C@H]2C[C@@H](C(=O)O)[C@@H](c3cccc(OCCO)c3)N2C1=O` as the molecule, how does the composite z-score read?
Answer: 3.37

Question: With `COc1ccc([Si](C)(C)[C@H]2[C@H](CC(=O)N3CCC[C@H]3CO)O[C@@]3(C(=O)N(Cc4cccc(N5CCC5=O)c4)c4ccccc43)[C@@H]2C)cc1` as the molecule, how does the composite z-score read?
Answer: 0.901

Question: How did the composite z-score turn out when `C=CCNC(=O)[C@H]1[C@@H]2C(=O)O[C@@H](c3ccccc3)[C@@H](c3ccccc3)N2[C@@H](c2ccc(OCCO)cc2)[C@]12C(=O)N(C(=O)OCCOC)c1ccc(C#CC3(O)CCCCCC3)cc12` was run?
Answer: 1.07

Question: With `CCCCN1CC=CC23O[C@@H]4C=CCCOC(=O)C4[C@H]2C(=O)N(CCCO)[C@@H]3C1=O` (stereo not given in full) as the molecule, how does the composite z-score read?
Answer: -0.643

Question: With `O=C(N1CCCCC1)[C@]1(CCS(=O)(=O)c2ccccc2)N=C(c2ccc(OCCCO)cc2)O[C@@H]1c1ccccc1` as the molecule, how does the composite z-score read?
Answer: 0.917

Question: `O=C1c2ccccc2[C@@]2(Cc3ccccc3N(Cc3ccccc3)C2=O)[C@H](c2ccc(CO)cc2)N1Cc1ccccc1C(F)(F)F` was tested. Which composite z-score did it give?
Answer: 0.0154

Question: How did the composite z-score turn out when `CC(C)C(=C=CC[C@H](O)c1ccccc1OCCO)CCO` was run?
Answer: 1.02

Question: With `C=CCC(OC(C)=O)[C@@H]1[C@@H](N(Cc2cc3ccccc3o2)C(=O)c2ccc(C)cc2)c2cc(OCCCO)ccc2N1C(=O)c1ccc(-c2ccccc2)cc1` (stereo not given in full) as the molecule, how does the composite z-score read?
Answer: 0.285

Question: `CC(C)(C)OC(=O)CC[C@@]1(C(=O)NCC(O)CO)N=C(c2ccc(OCCCO)cc2)O[C@@H]1c1ccccc1` (stereo not given in full) was tested. Which composite z-score did it give?
Answer: 3.12

Question: With `CCOC(=O)C1=CC[C@@H](c2cccc(Cl)c2)N(S(=O)(=O)c2ccc(C)cc2)[C@H]1c1ccc(C#N)cc1` as the molecule, how does the composite z-score read?
Answer: 1.32

Question: For `COC(=O)[C@@]1(Cc2ccc(OC)cc2)[C@H]2c3cc(C(=O)N(C)C)n(Cc4ccc(OC)c(OC)c4)c3C[C@H]2CN1C(=O)c1ccccc1`, which composite z-score is on record?
Answer: 1.15

Question: Which composite z-score does the source give for `OCCCc1cc[n+](Cc2cccc(OC(F)(F)F)c2)cc1` here?
Answer: 0.925

Question: With `O=C1O[C@@H](c2ccccc2)[C@@H](c2ccccc2)N2[C@@H](c3ccc(O)cc3)[C@]3(C(=O)Nc4ccccc43)[C@@H](C(=O)N3CCCCCCC3)[C@H]12` as the molecule, how does the composite z-score read?
Answer: 4.6

Question: Which composite z-score does the source give for `COCCCNC(=O)[C@@]1(C)c2ccccc2C(=O)N(Cc2ccccc2)[C@H]1c1ccc(CO)cc1` here?
Answer: 1.64

Question: `COc1ccc([Si](C)(C)[C@H]2[C@H](CCO)O[C@@]3(C(=O)N(Cc4ccccc4)c4ccc(N5C(=O)COc6ccccc65)cc43)[C@@H]2C)cc1` was tested. Which composite z-score did it give?
Answer: 0.216

Question: With `C=C(C)[C@@H]1CC=C(C(O)C2C=CC3C(=O)N(Cc4ccccc4)C(=O)C3N2n2cnnc2)CC1` (stereo not given in full) as the molecule, how does the composite z-score read?
Answer: 0.401

Question: `C=C(CCCC)C(=O)CC[C@H](OC(=O)c1ccccc1-c1ccccc1C(=O)O)c1ccc(CO)o1` was tested. Which composite z-score did it give?
Answer: 0.876

Question: Which composite z-score does the source give for `O=C1C2C=CC(C(O)C3CC=CCC3)N(n3cnnc3)C2C(=O)N1Cc1ccccc1` (stereo not given) here?
Answer: 0.752

Question: How did the composite z-score turn out when `C=CCC(OC(C)=O)[C@@H]1[C@@H](N(Cc2cc3ccccc3o2)C(=O)c2ccc(-c3ccccc3)cc2)c2cc(OCCCO)ccc2N1C(=O)Cc1ccc2ccccc2c1` (stereo not given in full) was run?
Answer: 0.0452

Question: `O=[N+]([O-])c1ccc(C[n+]2ccc(CCCO)cc2)o1` was tested. Which composite z-score did it give?
Answer: 0.261

Question: `CC(c1ccccc1)C(O)C1C=CC2C(=O)N(Cc3ccccc3)C(=O)C2N1n1cnnc1` (stereo not given) was tested. Which composite z-score did it give?
Answer: 0.0111
